# Measured values from PubChem BioAssay.
# Values joined by “and” are separate entries in the source; they are usually repeats but may differ in a detail not shown here. Identical values can stand only once. Inconclusive results are not listed. For some assays here: Results with a measured potency or affinity are listed apart. Active and inactive are the calls of the source. Unless noted, no rule for the calls is given here.
# Tests used:
# [1] = target: ATP-dependent translocase ABCB1 (Homo sapiens) (UniProt P08183); assay: MDR1 (ABCB1) efflux transporter inhibition, cell-based (AID 377; in the data active = fluorescence slope change above about 50%); conditions: MDR1-expressing cells, fluorescent substrate accumulation slope; stronger effect = higher value; concentration not given here
# Chain of ATP-dependent translocase ABCB1 (Homo sapiens) (P08183 whole entry, looked up): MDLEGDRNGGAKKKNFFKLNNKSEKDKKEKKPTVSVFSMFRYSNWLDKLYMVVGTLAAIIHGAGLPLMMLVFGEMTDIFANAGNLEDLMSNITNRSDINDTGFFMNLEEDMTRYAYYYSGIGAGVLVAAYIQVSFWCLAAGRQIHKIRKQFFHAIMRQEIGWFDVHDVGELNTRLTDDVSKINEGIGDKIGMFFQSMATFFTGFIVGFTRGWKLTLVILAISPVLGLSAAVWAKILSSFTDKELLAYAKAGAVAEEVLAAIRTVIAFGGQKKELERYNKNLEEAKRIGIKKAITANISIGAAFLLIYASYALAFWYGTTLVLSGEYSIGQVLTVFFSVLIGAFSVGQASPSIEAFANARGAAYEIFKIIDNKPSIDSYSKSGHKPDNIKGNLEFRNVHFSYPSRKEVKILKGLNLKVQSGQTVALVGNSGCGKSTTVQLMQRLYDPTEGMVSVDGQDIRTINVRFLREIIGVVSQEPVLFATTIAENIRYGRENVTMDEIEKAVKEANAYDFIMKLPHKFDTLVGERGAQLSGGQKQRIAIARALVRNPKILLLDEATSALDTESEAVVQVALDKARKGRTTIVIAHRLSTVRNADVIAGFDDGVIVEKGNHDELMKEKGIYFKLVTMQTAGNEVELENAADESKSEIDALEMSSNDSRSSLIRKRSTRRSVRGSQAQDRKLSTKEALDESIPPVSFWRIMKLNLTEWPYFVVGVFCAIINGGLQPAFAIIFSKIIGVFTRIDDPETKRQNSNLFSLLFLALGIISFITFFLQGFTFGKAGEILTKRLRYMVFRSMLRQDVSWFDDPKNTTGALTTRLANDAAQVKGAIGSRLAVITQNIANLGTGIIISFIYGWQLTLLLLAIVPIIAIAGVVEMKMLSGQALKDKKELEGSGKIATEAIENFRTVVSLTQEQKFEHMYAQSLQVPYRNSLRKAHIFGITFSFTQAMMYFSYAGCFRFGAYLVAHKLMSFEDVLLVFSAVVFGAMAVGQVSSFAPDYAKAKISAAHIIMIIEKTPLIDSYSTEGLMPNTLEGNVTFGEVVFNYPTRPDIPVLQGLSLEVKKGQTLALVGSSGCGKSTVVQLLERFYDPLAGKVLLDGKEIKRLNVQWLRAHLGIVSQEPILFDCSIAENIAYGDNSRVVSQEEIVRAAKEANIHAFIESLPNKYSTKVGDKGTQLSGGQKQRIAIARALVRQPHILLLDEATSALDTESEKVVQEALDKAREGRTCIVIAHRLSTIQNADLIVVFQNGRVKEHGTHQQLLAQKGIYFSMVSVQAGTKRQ
# [2] = LFS_MB_2R medulloblastoma cell growth inhibition, synergistic combos for chromothripsis tumors, cisplatin combos (AID 1671457; in the data active = inhibition above about 80%;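 also: cells exposed to compound for four days before readout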); conditions: LFS_MB_2R medulloblastoma cells, stronger effect = higher value
# [3] = UWB1.289_BRCA1 ovarian cancer growth, cell-based, BGB or cisplatin combinations (AID 1671459; in the data active = inhibition above about 80%); conditions: UWB1.289 BRCA1 ovarian carcinoma, drug combinations, stronger effect = higher value
# [4] = human astrocyte viability loss, single and combined drugs, cytotoxicity control for chromothriptic childhood tumor combination screen, cell-based, BGB or cisplatin IC20 combos (AID 1671460; in the data active = inhibition above about 80%;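 also: cells exposed to compounds for 96 hours before viability readout; 0% = vehicle and 100% = killing control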); conditions: Human astrocytes, drug combinations, stronger effect = higher value
# [5] = viability loss in pontine glioma line – cell-based, SU-DIPG-XXV, MIPE5.0, CellTiter-Glo, qHTS, dose response (AID 1347065; cut-off not given, nearly all actives have AC50 up to about 26 µM;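 also: cells exposed to compound for 48 hours before ATP readout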); conditions: CellTiter-Glo ATP luminescence
# [6] = growth inhibition of DIPG glioma cells, dose response, cell-based, SU-DIPG-XIII, MIPE4.0, CellTiter-Glo, qHTS (AID 1347061; cut-off not given, nearly all actives have AC50 up to about 37 µM;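 also: cells exposed to compound for 48 hours before readout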); conditions: SU-DIPG-XIII viability, CellTiter-Glo ATP luminescence
# [7] = growth inhibition of DIPG glioma cells, dose response, cell-based, SU-DIPG-XIII, MIPE5.0, CellTiter-Glo, qHTS (AID 1347064; cut-off not given, nearly all actives have AC50 up to about 23 µM); conditions: SU-DIPG-XIII viability, CellTiter-Glo ATP luminescence
# [8] = tested on: Aerobactin synthetase IucA (Klebsiella pneumoniae); assay: IucA aerobactin synthetase inhibitors, biochemical, Tocris library, absorbance (AID 1345561); conditions: purified IucA enzyme assay, absorbance (OD) read-out; stronger effect = lower value;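 tested at 8 µM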;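 also: 100% = enzyme without compound and 0% = no enzyme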
# [9] = inhibitors of Cryptococcus chitosan production, flow cytometry, Cibacron Brilliant Red staining (AID 1347148); conditions: Cryptococcus neoformans chitosan, stronger effect = lower value; at 10 µM unless noted;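 also: compound exposure lasted three days at 37 degrees C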
# [10] = tested on: Neuropilin-2 / VEGF-C interaction (human); assay: inhibitors of NRP2–VEGF-C binding, biochemical, microplate binding format, z-score (AID 743281); conditions: microplate NRP2/VEGF-C binding assay; stronger effect = lower value
# [11] = growth inhibition of DIPG glioma cells, dose response, cell-based, SU-DIPG-XVII, MIPE5.0, CellTiter-Glo, qHTS (AID 1347060; cut-off not given, nearly all actives have AC50 up to about 26 µM); conditions: SU-DIPG-XVII viability, CellTiter-Glo ATP luminescence
# [12] = JHH-DIPG-1 glioma cell viability, MIPE5.0 library, CellTiter-Glo luminescence, qHTS (AID 1347067; cut-off not given, nearly all actives have AC50 up to about 26 µM;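 also: cells exposed to compound for 48 hours before readout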); conditions: JHH-DIPG-1 glioma viability, CellTiter-Glo ATP luminescence
# [13] = SU-DIPG-XXV glioma cell viability, MIPE5.0 library, qHTS (AID 1347068; cut-off not given, nearly all actives have IC50 up to about 30 µM)
# [14] = modifiers of HSF1 nuclear foci, imaging, Selleck Cancer Library (AID 1347162; in the data active = plate-normalised HSF1 focus index below about 0.46); conditions: human cells, at 10 µM; SSMD: measured here: HSF1 foci SSMD mean; cell count: measured here: cell number; plate-normalised HSF1 focus index: stronger effect = lower value
# [15] = antimalarial activity against Dd2 strain (AID 2302;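 active = growth inhibition above 50% at the single 2 µM test dose, taken to imply half-maximal potency below 2 µM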;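 also: 0% = DMSO untreated growth and 100% = chloroquine plus artemisinin killed control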); conditions: P. falciparum Dd2 in RBCs, LDH growth readout, 72 h; at 2 µM; stronger effect = higher value
# [16] = HepG2 cytotoxicity, primary screen, cytotoxicity control for P. falciparum antimalarial project, cell-based, ATP luminescence (AID 2303;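 active = inhibition above 50%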;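 also: 0% = DMSO wells and 100% = digitonin-killed cells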); conditions: HepG2 viability, 24-48 h, at 10 µM, stronger effect = higher value
# [17] = target: Calcium-dependent protein kinase 1 (Plasmodium falciparum (isolate 3D7)) (UniProt P62344); assay: PfCDPK1 kinase inhibitors, biochemical, TCAMS library (AID 1159585; cut-off not given, nearly all actives have IC50 up to about 0.98 µM;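 also: inhibitors leave more ATP so luminescence rises with inhibition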); conditions: recombinant PfCDPK1, Kinase-Glo ATP depletion luminescence
# Chain of Calcium-dependent protein kinase 1 (Plasmodium falciparum (isolate 3D7)) (P62344 whole entry, looked up): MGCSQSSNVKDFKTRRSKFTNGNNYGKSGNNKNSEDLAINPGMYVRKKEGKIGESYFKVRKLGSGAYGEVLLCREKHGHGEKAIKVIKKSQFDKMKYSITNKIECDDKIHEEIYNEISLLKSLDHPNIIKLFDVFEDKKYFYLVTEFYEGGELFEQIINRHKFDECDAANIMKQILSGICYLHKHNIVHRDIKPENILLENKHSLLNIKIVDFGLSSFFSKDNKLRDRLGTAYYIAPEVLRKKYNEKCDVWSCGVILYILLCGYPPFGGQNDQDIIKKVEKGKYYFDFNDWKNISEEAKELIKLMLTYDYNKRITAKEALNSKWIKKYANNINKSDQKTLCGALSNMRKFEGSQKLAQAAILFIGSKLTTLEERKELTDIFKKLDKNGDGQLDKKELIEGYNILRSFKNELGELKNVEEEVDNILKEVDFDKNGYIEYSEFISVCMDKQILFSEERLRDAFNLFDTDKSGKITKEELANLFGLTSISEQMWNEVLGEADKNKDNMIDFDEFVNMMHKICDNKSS
# [18] = target: Plasmodium falciparum protein kinase 6 (PK6, PF3D7_1337100) (UniProt Q8IDW1); assay: PfPK6 kinase inhibitors, biochemical, TCAMS library (AID 1159586); conditions: recombinant PfPK6, Kinase-Glo ATP depletion luminescence
# Chain of Plasmodium falciparum protein kinase 6 (PK6, PF3D7_1337100) (Q8IDW1 1-305): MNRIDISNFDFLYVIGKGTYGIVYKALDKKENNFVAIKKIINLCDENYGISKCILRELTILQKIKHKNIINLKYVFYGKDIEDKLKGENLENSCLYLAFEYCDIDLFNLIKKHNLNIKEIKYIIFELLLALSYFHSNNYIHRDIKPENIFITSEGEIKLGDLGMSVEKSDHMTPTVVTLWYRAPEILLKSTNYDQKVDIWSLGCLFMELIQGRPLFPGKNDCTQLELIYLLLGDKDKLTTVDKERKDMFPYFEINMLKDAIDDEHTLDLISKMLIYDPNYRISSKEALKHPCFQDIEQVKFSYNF
# [19] = target: Protein kinase 7 (PK7), Plasmodium falciparum 3D7 (PF3D7_0213400) (UniProt Q7YTF7); assay: inhibition of Plasmodium PK7 catalytic activity – biochemical, TCAMS antimalarial set, Kinase-Glo luminescence (AID 1159587); conditions: recombinant PfPK7, Kinase-Glo ATP depletion luminescence
# Chain of Protein kinase 7 (PK7), Plasmodium falciparum 3D7 (PF3D7_0213400) (Q7YTF7 1-343): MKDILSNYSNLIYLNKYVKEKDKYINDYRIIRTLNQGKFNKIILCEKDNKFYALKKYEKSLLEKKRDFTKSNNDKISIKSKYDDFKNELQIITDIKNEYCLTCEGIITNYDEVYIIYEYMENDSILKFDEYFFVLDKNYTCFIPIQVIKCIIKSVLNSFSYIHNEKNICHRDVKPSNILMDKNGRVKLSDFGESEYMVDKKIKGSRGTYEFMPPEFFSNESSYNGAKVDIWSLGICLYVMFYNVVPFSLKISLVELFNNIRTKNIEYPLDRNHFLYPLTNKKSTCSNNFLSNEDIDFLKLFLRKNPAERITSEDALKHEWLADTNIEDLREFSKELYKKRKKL
# [20] = target: Calcium-dependent protein kinase 4 (Plasmodium falciparum (isolate 3D7)) (UniProt Q8IBS5); assay: PfCDPK4 kinase inhibitors, biochemical, TCAMS library (AID 1159588; cut-off not given, nearly all actives have IC50 up to about 0.91 µM); conditions: recombinant PfCDPK4, Kinase-Glo ATP depletion luminescence
# Chain of Calcium-dependent protein kinase 4 (Plasmodium falciparum (isolate 3D7)) (Q8IBS5 whole entry, looked up): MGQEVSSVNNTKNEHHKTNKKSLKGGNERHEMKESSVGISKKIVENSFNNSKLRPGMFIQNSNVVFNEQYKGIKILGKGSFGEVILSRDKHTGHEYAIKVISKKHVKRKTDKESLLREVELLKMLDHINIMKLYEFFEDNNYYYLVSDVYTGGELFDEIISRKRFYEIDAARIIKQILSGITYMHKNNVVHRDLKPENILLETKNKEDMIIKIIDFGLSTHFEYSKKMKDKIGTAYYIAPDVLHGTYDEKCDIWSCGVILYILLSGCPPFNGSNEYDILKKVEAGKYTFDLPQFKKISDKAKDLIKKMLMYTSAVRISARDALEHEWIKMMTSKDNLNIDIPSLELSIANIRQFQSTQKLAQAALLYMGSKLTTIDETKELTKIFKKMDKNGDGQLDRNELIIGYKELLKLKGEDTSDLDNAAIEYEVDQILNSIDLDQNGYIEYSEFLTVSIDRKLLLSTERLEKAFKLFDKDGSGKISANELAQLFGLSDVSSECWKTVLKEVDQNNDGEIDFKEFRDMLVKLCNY
# [21] = measured here: combination with cisplatin, at 0.5 µM
# [22] = measured here: combination with cisplatin, at 5 µM
# [23] = BGB combination, concentration series, at 5 µM
# [24] = cisplatin combination, concentration series, at 5 µM
# [25] = measured here: combo with BGB IC20, at 0.5 µM
# [26] = measured here: combo with cisplatin IC20, at 0.5 µM
compound,measurement,setting,value
C[C@@H]1CCC[C@H](C)N1,fluorescence slope change,[1],9.9% (inactive)
CN1C[C@@H]2C[C@H]1CN2c1cc2c(cc1F)c(=O)c(C(=O)O)cn2C1CC1,inhibition,[2]; at 0.5 µM,-7.92% (inactive)
same,inhibition,[2]; [21],-3.36%
same,inhibition,[2]; [22],-96.9%
same,inhibition,[3]; [23],-23.3%
same,inhibition,[3]; at 0.5 µM,-16% (inactive)
same,inhibition,[3]; [24],2.38%
same,inhibition,[4]; at 0.5 µM,-25.7% (inactive)
same,inhibition,[4]; [25],-14.8%
same,inhibition,[4]; [26],-51.5%
Cc1c(-c2ccc(O)cc2)n(Cc2ccc(OCCN3CCCCCC3)cc2)c2ccc(O)cc12,AC50,[5],20.9 µM (active)
Cc1ccc2nc(N)[nH]c(=O)c2c1Sc1ccncc1,inhibition,[2]; at 0.5 µM,-12.4% (inactive)
same,inhibition,[2]; [21],-25.9%
same,inhibition,[2]; [22],-11.5%
same,inhibition,[3]; [23],-8.1%
same,inhibition,[3]; at 0.5 µM,-23.6% (inactive)
same,inhibition,[3]; [24],-9.76%
same,inhibition,[4]; at 0.5 µM,-6.91% (inactive)
same,inhibition,[4]; [25],-8.77%
same,inhibition,[4]; [26],-12.3%
CCCCCCCCCCCCCCCCCCOP(=O)([O-])OC1CC[N+](C)(C)CC1,outcome,[6],inactive
same,outcome,[7],inactive
Cc1cccc(Nc2cc(Cl)nc(SCC(=O)O)n2)c1C,remaining activity,[8],107% (inactive)
same,fold fluorescence,[9],4.05 (inactive)
NC(=O)c1cccnc1,z-score,[10],1.84 (inactive)
same,outcome,[11],inactive
same,outcome,[7],inactive
same,outcome,[5],inactive
same,outcome,[12],inactive
same,outcome,[13],inactive
CC(C)NCC(O)COc1cccc2[nH]ccc12 (stereo not given),fluorescence slope change,[1],68.5% (active)
same,remaining activity,[8],101% (inactive)
CCN(CC)CCOc1ccc(Cc2ccccc2)cc1,remaining activity,[8],100% (inactive)
same,outcome,[7],inactive
same,outcome,[12],inactive
same,outcome,[13],inactive
CCCC(CCC)C(=O)O,outcome,[11],inactive
same,outcome,[6],inactive
same,outcome,[5],inactive
same,outcome,[12],inactive
same,outcome,[13],inactive
same,inhibition,[2]; at 0.5 µM,-16.9% (inactive) and 1.18% (inactive)
same,inhibition,[2]; [21],-15.6% and 6.48%
same,inhibition,[2]; [22],-69.4% and 11.4%
same,inhibition,[3]; [23],-15.2% and 3.45%
same,inhibition,[3]; at 0.5 µM,-19% (inactive) and 7.15% (inactive)
same,inhibition,[3]; [24],0.227% and -13.4%
same,inhibition,[4]; at 0.5 µM,-9% (inactive) and 2.09% (inactive)
same,inhibition,[4]; [25],-11% and 1.03%
same,inhibition,[4]; [26],0.797% and 9.29%
CC(C(=O)O)c1cccc(C(=O)c2ccccc2)c1 (stereo not given),fluorescence slope change,[1],70.4% (active)
same,outcome,[11],inactive
same,outcome,[7],inactive
same,outcome,[5],inactive
same,outcome,[12],inactive
CN1CCN(C2=Nc3cc(Cl)ccc3Nc3ccccc32)CC1,remaining activity,[8],121% (inactive)
same,AC50,[5],13.2 µM (active)
same,outcome,[13],inactive
same,fold fluorescence,[9],11 [at 153 µM] (inactive)
Cc1ccc(-n2nc(C(C)(C)C)cc2NC(=O)Nc2ccc(OCCN3CCOCC3)c3ccccc23)cc1,outcome,[11],inactive
same,AC50,[6],13.2 µM (active)
same,outcome,[7],inactive
same,outcome,[5],inactive
same,outcome,[12],inactive
same,outcome,[13],inactive
same,SSMD,[14],3.54
same,cell count,[14],7570
same,plate-normalised HSF1 focus index,[14],1.13 (inactive)
N=c1nc(N2CCCCC2)cc(N)n1O,remaining activity,[8],109% (inactive)
same,outcome,[6],inactive
same,fold fluorescence,[9],4.24 [at 238.9 µM] (inactive)
C[C@@H](C1=C(CCN(C)C)Cc2ccccc21)c1ccccn1,remaining activity,[8],105% (inactive)
O=C(CCCN1CCC(O)(c2ccc(Cl)cc2)CC1)c1ccc(F)cc1,fluorescence slope change,[1],23.3% (inactive)
same,z-score,[10],-0.0752 (inactive)
same,remaining activity,[8],128% (inactive)
same,outcome,[6],inactive
Cc1cc(NS(=O)(=O)c2ccc(N)cc2)no1,fluorescence slope change,[1],62% (active)
same,AC50,[6],2.96 µM (active)
CN/C(=C\[N+](=O)[O-])NCCSCc1ccc(CN(C)C)o1,fluorescence slope change,[1],105% (active)
CC(C)OC(=O)C(C)(C)Oc1ccc(C(=O)c2ccc(Cl)cc2)cc1,outcome,[7],inactive
same,outcome,[12],inactive
same,outcome,[13],inactive
COC(=O)C1=C(C)NC(C)=C(C(=O)OC)C1c1ccccc1[N+](=O)[O-],z-score,[10],-0.452 (inactive)
same,remaining activity,[8],121% (inactive)
same,fold fluorescence,[9],3.72 [at 144.4 µM] (inactive)
O=C(O)CCc1nc(-c2ccccc2)c(-c2ccccc2)o1,z-score,[10],0.876 (inactive)
O=C1CN(/N=C/c2ccc([N+](=O)[O-])o2)C(=O)N1,fluorescence slope change,[1],98.9% (active)
COC(=O)C1=C(C)NC(C)=C(C(=O)OCCN(C)Cc2ccccc2)C1c1cccc([N+](=O)[O-])c1 (stereo not given),fluorescence slope change,[1],15.7% (inactive)
CC(C)(C)NCC(O)c1ccc(O)c(CO)c1 (stereo not given),z-score,[10],-0.605 (inactive)
same,outcome,[11],inactive
same,outcome,[6],inactive
same,outcome,[7],inactive
same,outcome,[5],inactive
same,outcome,[12],inactive
same,outcome,[13],inactive
COc1ccc2cc([C@H](C)C(=O)O)ccc2c1,z-score,[10],-0.354 (inactive)
same,remaining activity,[8],75.8% (inactive)
same,outcome,[11],inactive
same,outcome,[6],inactive
same,outcome,[12],inactive
same,outcome,[13],inactive
COCCCOc1ccnc(CS(=O)c2nc3ccccc3[nH]2)c1C (stereo not given),z-score,[10],0.22 (inactive)
same,outcome,[11],inactive
same,outcome,[6],inactive
same,outcome,[5],inactive
same,outcome,[13],inactive
COc1cc(Cc2cnc(N)nc2N)cc(OC)c1OC,growth inhibition,[15],2% (inactive)
same,inhibition,[16],0% (inactive)
same,outcome,[17],inactive
same,outcome,[18],inactive
same,outcome,[19],inactive
same,outcome,[20],inactive
CCn1cc(C(=O)O)c(=O)c2ccc(C)nc21,fluorescence slope change,[1],59.8% (active)
same,outcome,[6],inactive
same,inhibition,[2]; at 0.5 µM,5.5% (inactive) and -20.2% (inactive)
same,inhibition,[2]; [21],1.69% and -14.8%
same,inhibition,[2]; [22],8.3% and -22.4%
same,inhibition,[3]; [23],11.3% and 18.4%
same,inhibition,[3]; at 0.5 µM,11% (inactive) and -9.48% (inactive)
same,inhibition,[3]; [24],7.14% and -4.85%
same,inhibition,[4]; at 0.5 µM,1.03% (inactive) and 6.47% (inactive)
same,inhibition,[4]; [25],-4.36% and 3.89%
same,inhibition,[4]; [26],17.2% and 0.487%
CN1C(=O)CC[C@H]1c1cccnc1,fluorescence slope change,[1],94.5% (active)
same,z-score,[10],-0.371 (inactive)
COc1ccccc1N1CCN(CCCCNC(=O)c2ccc(-c3ccc(C(C)=O)cc3)cc2)CC1,remaining activity,[8],111% (inactive)
COc1c2occc2cc2ccc(=O)oc12,fluorescence slope change,[1],78.2% (active)
same,outcome,[11],inactive
same,outcome,[6],inactive
same,outcome,[7],inactive
same,outcome,[12],inactive
same,outcome,[13],inactive
CN(C)C(=O)C(CCN1CCC(O)(c2ccc(Cl)cc2)CC1)(c1ccccc1)c1ccccc1,remaining activity,[8],118% (inactive)
same,outcome,[6],inactive
same,outcome,[7],inactive
same,outcome,[12],inactive
same,outcome,[13],inactive
same,fold fluorescence,[9],10.1 [at 104.8 µM] (inactive)
CN1[C@@H]2CC(OC(=O)[C@H](CO)c3ccccc3)C[C@H]1[C@@H]1O[C@@H]12 (stereo not given in full),z-score,[10],-0.461 (inactive)
same,remaining activity,[8],104% (inactive)
